Laboratory results: ChEMBL document CHEMBL3988442, “University of Dundee, Small-Polar-MMV Screening Library” (2021)
Among all 65,000 compounds or so, about 65 (0.1%) showed an effect of 50% or more. Many of the other results were omitted from the sample, so strong results are more common in it than they were.

The compounds below were run against Tryptophan--tRNA ligase (Mycobacterium tuberculosis (strain ATCC 25618 / H37Rv)) (UniProt P9WFT3) (assay: Biochemical assay for Mt-TrpRS). Conditions: 10 µM.
Type: functional
Parameters: scale not given: direction of the effect not stated beside the values

Sequence of Tryptophan--tRNA ligase (Mycobacterium tuberculosis (strain ATCC 25618 / H37Rv)) (P9WFT3 whole entry): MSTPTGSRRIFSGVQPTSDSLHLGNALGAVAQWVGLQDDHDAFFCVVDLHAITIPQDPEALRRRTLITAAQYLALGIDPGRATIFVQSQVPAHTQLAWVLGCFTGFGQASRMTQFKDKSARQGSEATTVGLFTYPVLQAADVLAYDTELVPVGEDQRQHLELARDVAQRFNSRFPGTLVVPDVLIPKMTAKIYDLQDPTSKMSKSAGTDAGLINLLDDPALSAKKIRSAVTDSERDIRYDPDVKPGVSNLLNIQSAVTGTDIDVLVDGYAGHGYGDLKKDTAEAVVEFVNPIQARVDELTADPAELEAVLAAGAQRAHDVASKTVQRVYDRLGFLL

SMILES | Percent Effect [%]
CCc1nnc2n1CCN(Cc1csc(-c3ncccn3)n1)C2 | 1.94
COCC1CC2(CCN(C(=O)c3cccc(C)c3)CC2)CO1 (centres undefined) | -6.95
CN1C(=O)CC(C(=O)O)C12CCN(Cc1ccc(Cl)c(Cl)c1)CC2 (centres undefined) | -7.74
CCCN(CC)c1ccc(C(=O)N2CCCC2c2cnn(C)c2)cn1 (centres undefined) | -3.89
O=C(NCc1ccco1)[C@@H]1CCO[C@@H]2CCN(c3ncccn3)C[C@@H]21 | 3.59
CN(CC(=O)Nc1ccncc1)C1CCCN(c2cccnn2)C1 (centres undefined) | -2.13
O=C(NCC1=CCCCC1)C(c1cccnc1)N1CCCC1 (centres undefined) | 51
O=S1(=O)CCC(N(Cc2nc(-c3ccccn3)no2)Cc2cccs2)C1 (centres undefined) | -6.38
COc1ccc(C(=O)N2CCO[C@H]3[C@@H](OCC4CC4)CC[C@@H]32)cc1F | -0.755
CC(C)c1cc(C(=O)N2CCN(CC3CC3)[C@@H]3CS(=O)(=O)C[C@@H]32)no1 | -4.85
CCn1ncc(CN2CCC(c3ncc(Cl)cc3S(C)(=O)=O)CC2)c1C | -1.24
Cn1cc(CN2CC[C@H]3OCC[C@@H](C(=O)NCc4ccco4)[C@@H]3C2)cn1 | 0.83
COc1ccccc1C1(C(=O)NCCN2CCOCC2)CCOCC1 | -0.235
c1cnc(-c2nc(CN3CCn4c(nnc4C4CC4)C3)cs2)nc1 | -3.46
Cc1ncoc1C(=O)N1C[C@H]2CCC[C@@]2(COCc2cccnc2)C1 | 1.59
CCc1nnc(CN2CCCCC2Cn2cncn2)o1 (centres undefined) | 75.1
CNC(=O)c1nc(CN2CCOC(CCCC(C)C)C2)no1 (centres undefined) | 0.819
c1ccc(Cn2cccn2)c(CNCC2CNc3ccnn3C2)c1 (centres undefined) | 6.16
Cc1cnn(CC2CCCN2Cc2nnc(C)o2)c1 (centres undefined) | -10.6
CN(Cc1ccco1)[C@@H]1CN(C(=O)c2ccnnc2)C[C@@H]2CCCO[C@@H]21 | 4.52
Cc1nc(CN(Cc2cccs2)C2CCS(=O)(=O)C2)oc1C (centres undefined) | 1.07
CCNC(=O)N1C[C@@H]2OCC(=O)N(CC3CC3)[C@@H]2C1 | -1.91
Cc1nn(C)c(N2CCOCC2)c1CN[C@@H]1c2ccccc2C[C@@H]1O | -6.65

SMILES | Percent Effect [%]
COc1ccc2nnc(CCC(=O)NCc3cccn3C)n2n1 | 1.87
COc1ccc(CN2C[C@@H]3CN(S(=O)(=O)C4CC4)C[C@@H]3C2=O)cc1 | 2.34
Cc1cnn(CC2CCCN2Cc2nnc(C(C)C)o2)c1 (centres undefined) | 60.5
CCN(c1ccc(C(=O)N2CCCC2c2cnn(C)c2)cn1)C(C)C (centres undefined) | 64.8
c1cncc(CN2CCO[C@H]3[C@H](OCCN4CCCC4)CC[C@@H]32)c1 | 2.57
Cc1ncc2c(n1)CN(CC(=O)Nc1cc(C)on1)CC2 | 0.514
Cc1cccc(COC[C@]23COC[C@H]2CN(c2ncccn2)C3)n1 | -0.382
CCn1c(SC)nnc1C1CCN(C(=O)N2CCCC2)CC1 | -3
CN(C)C(=O)c1cncnc1-c1ccc(CNC(=O)C2CC2)cc1 | 1.32
CC(C)N(C)CC(=O)N(C)C(c1cccc(F)c1)c1ccccn1 (centres undefined) | 94.7
Cc1nn(C)c(N(C)C)c1CNCCS(C)(=O)=O | 57.4
CS(=O)(=O)NC[C@]12COC[C@H]1CN(C(=O)c1ccccc1)C2 | -5.18
CCCc1nnc(NC(=O)NC(C)Cn2cccn2)s1 (centres undefined) | -6.24
COc1c(CNC2CCCN(c3ncccn3)C2)c(C(C)C)nn1C (centres undefined) | 67.7
CN(C)c1ncccc1CNC(=O)N1CCCC1CN1CCCCC1 (centres undefined) | -0.719
O=C1C[C@H]2[C@@H](CCN2C(=O)c2ccoc2)N1CCN1CCOCC1 | 2.55
COc1cc(Cl)ccc1C(=O)NCc1nncn1C | -10.5
COCC(=O)NCc1ccc(-c2ncncc2C(=O)N(C)C)cc1 | -3.46
COc1ccc(CN2C[C@@H]3OCCN(CC4CCCO4)[C@@H]3C2)cc1 (some centres undefined) | 4.27
Cn1cnnc1C1CCN(C(=O)CCOc2ccc(Cl)cc2)CC1 | 64.2
Cn1ccnc1C(=O)N1C[C@@H]2CCN(c3cnccn3)C[C@@H]2C1 | 2.7
CCn1cc(S(=O)(=O)NC(CO)Cc2c[nH]c3ccccc23)cn1 (centres undefined) | -4.44
Cn1cccc1CNC(=O)CCCc1nnc2ccccn12 | 224

SMILES | Percent Effect [%]
CO[C@@H]1CC[C@H]2[C@H]1OCCN2CCOCc1ccccc1 | -7.44
Cc1ccc(CN2C[C@H](N3CCOCC3)[C@@H]3OCCC[C@@H]32)o1 | -6.03
CS(=O)(=O)N[C@H]1CN(C(=O)c2cscn2)[C@@H]2CCCO[C@H]12 | 1.91
NC(=O)c1nc(CN2CCOC(C(F)(F)F)C2)no1 (centres undefined) | -0.819
CC(=O)N1CCC1c1nc(-c2ccc(C)s2)no1 (centres undefined) | 13.1
CC(=O)N(C)C(c1cccc(F)c1)c1ccccn1 (centres undefined) | 70.3
O=C(NCC(F)(F)F)C(c1cccnc1)N1CCCC1 (centres undefined) | 0.735
COc1c(CNC2CCN(c3ccccn3)CC2)c(C(C)C)nn1C | 1.1
CC(C)c1nn(C)c(N2CCOCC2)c1CNCC(=O)N(C)C | 4.97
Cc1ccc(N2CC[C@H]3OCC[C@@]3(C(=O)N3CCCC3)C2)nn1 | 1.02
CN1C(=O)CC(C(=O)O)C12CCN(Cc1ccc(Cl)c(F)c1)CC2 (centres undefined) | 54.6
Cc1ccc(-c2noc(C3CCN3C(=O)c3ccn(C)n3)n2)s1 (centres undefined) | -4.63
CC(C)C(NC(=O)C1CCCC1)c1cc(O)nc(-c2cccnc2)n1 (centres undefined) | 65.2
c1ccc(NC[C@@H]2CCC[C@@H]3CN(Cc4cc[nH]n4)C[C@@H]32)nc1 | -8.1
CCn1cc(NC(=O)NC(CO)Cc2c[nH]c3ccccc23)cn1 (centres undefined) | 2.58
CCCc1noc(CN2CCN(c3nccs3)CC2)n1 | 2.03
CC(C)C(NC(=O)C1CC1)c1cc(O)nc(-c2cccnc2)n1 (centres undefined) | 2.42
O=C(O)CCCC(=O)N1CCC(c2noc3cc(F)ccc23)CC1 | 1.46
O=C(c1ccnnc1)N1C[C@H](OCC2CCOCC2)[C@H]2OCCC[C@H]21 | -0.419
CN(Cc1cnn(C)c1)C(=O)CN1CCCC(Cn2cncn2)C1 (centres undefined) | 85.4
CC(C)N1[C@H](CN2CCCC2)C[C@@H]2CN(C(=O)c3ccoc3)CC[C@@H]21 | 0.0969
CC(C)c1nc(C2CCCN2C(=O)c2cnns2)no1 (centres undefined) | -5.71
CCN(CC)S(=O)(=O)N1CCCC1c1cccc(Nc2ncc(C)s2)n1 (centres undefined) | 1.88

SMILES | Percent Effect [%]
Cc1nn(C)c(C)c1C1CCCN1C(=O)c1ccc(Cl)o1 (centres undefined) | 0
O=C(CC1CC1)N1CCC2(CC1)CN(Cc1cccnc1)C(=O)CO2 | -3.48
O=C(CC1CC1)N1CCO[C@H]2[C@H](OCCCn3cccn3)CC[C@@H]21 | -5.05
Cc1nnc(NC(=O)CN(C)C2CCCN(c3cccnn3)C2)s1 (centres undefined) | -2.71
c1ccc(-c2noc(CNC3CCCN(c4cccnn4)C3)n2)nc1 (centres undefined) | 1.43
CCN(CC1CCOC1)C(=O)c1cc(F)ccc1N1CCN(C)CC1 (centres undefined) | 68.2
O=C1N(CCO)CCCC12CCN(Cc1noc(C3CCCC3)n1)C2 (centres undefined) | 7.84
Cc1cnn(CC2CCCN2Cc2nc(N)c3ccccc3n2)c1 (centres undefined) | 57.9
CC(C)N1CCCC2(CCN(Cc3noc(C4CCCC4)n3)C2)C1=O (centres undefined) | 54.2
O=C(c1ccc(F)c(F)c1)N1C[C@H]2CNC[C@H]2C1 | -6.39
CCC(O)CN1CCN(C(=O)c2cc3ccccc3n2CC)CC1 (centres undefined) | 84.1
CN1CCc2nc(C3CCCN(S(=O)(=O)c4ccccc4)C3)ncc2C1 (centres undefined) | -1.11
Cc1ncsc1C(=O)N(Cc1cccs1)C1CC1 | -1.87
O=C(NC1CC(F)(F)C1)[C@]12COC[C@H]1CN(Cc1cccnc1)C2 | -2.86
CCc1nnc(CN2CCCC2Cn2cc(C)cn2)o1 (centres undefined) | 9.78
CN(C)c1ncccc1CNC(=O)N1CCCC1CN1CCCC1 (centres undefined) | 67.8
CC(C)c1nc(CN2CCCC(Cn3cncn3)C2)cs1 (centres undefined) | 61.3
Cn1cnnc1C1CCN(C(=O)c2cc3c(s2)CCC3)CC1 | -1.59
Cc1ccc(-c2nc(CN3CCCC3Cn3cncn3)co2)cc1 (centres undefined) | -4.8
Cc1ncsc1C(=O)N(Cc1ccccn1)C1CC1 | 75.1
CCOc1ccc2ccccc2c1CNCC1CCS(=O)(=O)C1 (centres undefined) | -4.67
CCc1cnc(N2C[C@H]3C[C@H](C(=O)NC)[C@@H](C2)O3)nc1 | -4.37
O=C1CO[C@H]2CN(Cc3ccc4c(c3)OCO4)C[C@H]2N1 | -0.835

SMILES | Percent Effect [%]
CC(C)Cc1noc(CN2CCN(c3nccs3)CC2)n1 | -1.84
CC(C)N1[C@@H](C(=O)NCCN(C)C)C[C@H]2CN(c3ncccn3)C[C@H]21 | 5.77
Cc1cc(NC(=O)CN2CCc3cncnc3C2)on1 | 2.85
c1ccc(CCN2CCOC(CNc3cccnn3)C2)nc1 (centres undefined) | -2.61
COCCNC(=O)Cn1ccc2sc(C)cc2c1=O | 0.44
C=C(C)CN(CC)C(=O)c1cc(F)ccc1N1CCN(C)CC1 | 1.96
COC(=O)c1ncccc1N1CCCCC1 | 0.136
CC(C)(C)c1nc(CN(Cc2cccs2)C2CCS(=O)(=O)C2)no1 (centres undefined) | -0.877
CS(=O)(=O)NC[C@@H]1OC[C@H]2CN(C(=O)c3ccccc3)CC[C@H]21 | -2.6
NC(=O)CN1CCC(c2noc3cc(F)ccc23)CC1 | 76.4
COc1ccccc1C1(C(=O)NCCN2CCCCC2)CCOCC1 | 73.8
CSc1ccc(C(=O)N2CCOCC2c2c(C)nn(C)c2C)o1 (centres undefined) | -3.05
CC(=O)N1CCC(C(=O)N2CCC2c2nc(-c3ccc(C)s3)no2)CC1 (centres undefined) | 56.7
COCC1CC2(CCN(C(=O)c3ccc(OC)c(Cl)c3)CC2)CO1 (centres undefined) | -1.65
CC(C(=O)NCc1ccc(N2CCCCC2)nc1)S(C)(=O)=O (centres undefined) | -4.1
CCn1cnnc1CNC(=O)NC(c1ccccc1)C1CCCC1 (centres undefined) | 0.594
CS(=O)(=O)N1CC[C@]2(O)CCN(c3cc(C#N)ccn3)C[C@@H]2C1 | -1.89
CCN1CCO[C@@H]2CN(C(=O)COC3CCCC3)C[C@@H]2C1 | 14.7
O=C(COc1cccc(Cl)c1)N1CCOCC1c1ncon1 (centres undefined) | 60.2
COc1cccc(OC)c1CNC(Cc1ccsc1)c1ccc(C)cn1 (centres undefined) | -1.02
Cc1ncsc1CN1C[C@@H]2COC[C@]2(C(=O)NCC2CC2)C1 | 0.881
O=C(NCC1CC1)[C@@H]1CCO[C@@H]2CCN(Cc3ccco3)C[C@H]21 | 9.55
